USP28 inh = inhibitors of human USP28 deubiquitinase; purified USP28, Ub-rhodamine cleavage fluorescence, 30 min; 47,000 compounds, 3% hits; inhibition, % at 25 µM; Ubiquitin carboxyl-terminal hydrolase 28 (Homo sapiens), Q96RU2; AID 1645857, 2021
Target sequence (Q96RU2 whole entry, looked up): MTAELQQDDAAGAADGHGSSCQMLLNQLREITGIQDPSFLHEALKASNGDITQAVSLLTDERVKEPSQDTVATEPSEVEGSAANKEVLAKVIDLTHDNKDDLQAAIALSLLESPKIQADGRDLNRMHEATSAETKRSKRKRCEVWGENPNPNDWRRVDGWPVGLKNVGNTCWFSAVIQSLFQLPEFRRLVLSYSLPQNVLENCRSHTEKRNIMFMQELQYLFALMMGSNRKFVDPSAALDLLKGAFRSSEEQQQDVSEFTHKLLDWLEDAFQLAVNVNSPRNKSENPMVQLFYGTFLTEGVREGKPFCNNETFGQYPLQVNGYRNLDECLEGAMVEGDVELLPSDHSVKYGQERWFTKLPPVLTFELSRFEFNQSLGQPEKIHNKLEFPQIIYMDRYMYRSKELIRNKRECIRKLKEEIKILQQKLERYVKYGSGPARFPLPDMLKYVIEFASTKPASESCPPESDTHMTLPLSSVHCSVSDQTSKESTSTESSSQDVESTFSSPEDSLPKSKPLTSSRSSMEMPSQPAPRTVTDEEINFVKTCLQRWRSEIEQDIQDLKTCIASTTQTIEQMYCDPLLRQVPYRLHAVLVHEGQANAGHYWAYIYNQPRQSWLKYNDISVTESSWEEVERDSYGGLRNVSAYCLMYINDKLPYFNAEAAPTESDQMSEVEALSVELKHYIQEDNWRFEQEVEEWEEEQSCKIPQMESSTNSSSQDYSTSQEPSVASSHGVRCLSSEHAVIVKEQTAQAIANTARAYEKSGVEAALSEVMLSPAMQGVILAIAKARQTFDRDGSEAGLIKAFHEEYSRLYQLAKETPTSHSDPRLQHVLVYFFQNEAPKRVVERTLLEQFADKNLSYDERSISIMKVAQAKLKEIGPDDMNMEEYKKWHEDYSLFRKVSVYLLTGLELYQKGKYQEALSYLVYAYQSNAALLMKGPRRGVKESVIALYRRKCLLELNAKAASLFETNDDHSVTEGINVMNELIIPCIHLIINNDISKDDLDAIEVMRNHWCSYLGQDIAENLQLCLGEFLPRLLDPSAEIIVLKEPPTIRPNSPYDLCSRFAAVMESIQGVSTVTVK
USP30 inh = inhibitors of human USP30 deubiquitinase; inhibition, % at 25 µM; purified USP30, Ub-rhodamine cleavage fluorescence; Ubiquitin carboxyl-terminal hydrolase 30 (Homo sapiens), Q70CQ3; 47,000 compounds, 5.3% hits
USP17 inh = inhibitors of human USP17 deubiquitinase. inhibition, % at 50 µM. 47,000 compounds, 6.5% hits. purified USP17, Ub-rhodamine cleavage fluorescence, 3 h. Ubiquitin carboxyl-terminal hydrolase 17-like protein 5 (Homo sapiens), A8MUK1
USP8 inh = inhibitors of human USP8 deubiquitinase; Ubiquitin carboxyl-terminal hydrolase 8 (Homo sapiens), P40818; AID 1645853, 2021; inhibition, % at 20 µM; 47,000 compounds, 4.2% hits; purified USP8, Ub-rhodamine cleavage fluorescence, 30 min
Numbers stand for hits; n = inactive; x = no result shown. Only some compounds are listed: those with a hit (about 13% of all), similar ones and a draw of the others. Cut-off read from the data, not from the text of the source: active = inhibition above about 30%; inactive = the rest.

SMILES	USP28 inh	USP30 inh	USP17 inh	USP8 inh
CNC(=O)N1CCCN(C2CCN(Cc3ccccc3)C2=O)CC1 (stereo unspecified)	n	30	n	n
O=C(Nc1ccnn1Cc1cccnc1)c1cccnc1Sc1ccc(Cl)cc1	n	n	n	n
COc1ccc(NC(=O)Cc2nc(-c3cccc(Cl)c3)no2)cc1	n	n	n	n
COc1ccc(-c2cc(N3CCC(NC(=O)c4ccccn4)C3)n[nH]2)cc1 (stereo unspecified)	n	n	n	n
COc1cccc(NC(=O)Nc2nccn(-c3ccc(F)cc3)c2=O)c1	n	n	54	n
COc1cccc(Nc2cc(C(=O)Nc3ccccc3)ccn2)c1	n	n	36	n
C[C@H](O)c1coc(=O)c2c(O)cc(O)cc12	n	n	n	n
COc1ccccc1NC(=O)CNC(=O)c1nn(-c2ccc(OC)c(OC)c2)c(=O)c2ccccc12	n	n	68	n
CC1(C(=O)NC2CCCC2)Cn2c(ccc2-c2ccco2)C(=O)N1Cc1ccccc1 (stereo unspecified)	n	n	n	57
COc1ccc(NC(=O)c2ccnc(Nc3cccc(C)c3)c2)cc1	n	n	n	n
CCOc1ccc2[nH]c3c(=O)n(CCc4ccc(OC)cc4)cnc3c2c1	n	n	67	n
COc1ccc(C(=O)NCc2c(C)noc2C)cc1	n	n	n	n
CCn1ncc(CN(C)C(=O)c2cnn3c(C(F)F)cc(-c4ccc(OC)cc4)nc23)c1C	n	n	n	n
NS(=O)(=O)c1cccc(NC(=O)/C=C/c2cn(-c3ccccc3)nc2-c2cccc([N+](=O)[O-])c2)c1	n	34	n	71
CN(C(=O)CN1C(=O)NC(Cc2ccccc2)(c2ccccc2)C1=O)c1ccccc1 (stereo unspecified)	n	n	n	n
CCCOc1cccc(C(=O)Oc2ccc(-n3cnnn3)cc2)c1	n	n	n	n
O=C(Cc1nc(-c2ccccn2)n[nH]1)NCc1ccccc1Cl	n	n	n	n
Cc1ccc(Cc2nc(-c3ccc(-n4ccnc4)nc3)no2)cc1	n	n	n	n
COc1ccccc1CC(=O)N[C@@H](C)c1nc2cc(-c3ccccc3F)ncn2n1	n	39	n	n
CC1=C(c2ccc(F)cc2)S(=O)(=O)N=C1N1CCCN(C(=O)C2CCCCC2)CC1	n	n	n	n
Cc1c(Cl)cccc1NC(=O)NC1Cc2ccccc2C1	n	n	n	n
O=c1[nH]c(C2CCN(S(=O)(=O)c3ccc(S(=O)(=O)NC4CCCC4)cc3)CC2)nc2c1nnn2Cc1cccc(Cl)c1	37.8	58.6	n	n
COc1ccc(NC(=O)Cn2c(=O)n(CCC(=O)N3CCc4ccccc4C3)c(=O)c3ccccc32)cc1Cl	n	n	x	55
O=C(Nc1ccccc1F)C1=NOC2(CCNCC2)C1	39	34	34	n
O=C1COc2ccc(C(=O)Nc3cccc4ncccc34)cc2N1	n	n	37	n
SMILES	USP28 inh	USP30 inh	USP17 inh	USP8 inh
Cc1cc(Nc2ccc(Cl)cc2)n2nc(-c3cccnc3)nc2n1	n	n	n	n
Cc1cc(N2C(=O)c3oc4ccc(F)cc4c(=O)c3C2c2cccc(OCc3ccccc3Cl)c2)no1 (stereo unspecified)	n	n	n	31
COc1ccc(C(=O)C2CC(=O)Nc3c2c(C)nn3-c2ccc(Br)cc2)cc1 (stereo unspecified)	n	n	58	30
CCOc1cc2[nH]c(=O)n(CC3CCC(C(=O)NCCc4c[nH]c5ccccc45)CC3)c(=O)c2cc1OCC (stereo unspecified)	n	37.0	n	n
O=C(C1CC(=O)N(c2ccc(Cl)cc2)C1)N1CCc2ccccc2C1 (stereo unspecified)	n	n	n	n
O=C(CSc1nncc2ccccc12)Nc1ccc2c(c1)OCO2	n	57	n	n
CC(C)(CO)NCc1c(F)cccc1Cl	n	n	n	n
COc1cccc(CNC(=O)CCNS(=O)(=O)c2ccc3c(c2)CCN3C(C)=O)c1	n	n	n	n
O=C(NCc1nc2ccccc2[nH]1)c1cccc(S(=O)(=O)N2CCc3ccccc32)c1	n	59.1	31.5	n
COc1ccccc1CCNC(=O)c1cccc(N2C(=O)CCS2(=O)=O)c1	n	n	n	n
COc1ccc(-c2[nH]nc3c2C(c2sccc2C)CC(=O)O3)cc1 (stereo unspecified)	n	n	n	n
Cc1c(Cl)cccc1NC(=O)Cn1ccc2ccccc2c1=O	n	n	71	n
CC(Nc1ccc(Oc2ccccc2)cc1)C(=O)Nc1ccc2c(c1)OCO2 (stereo unspecified)	n	30	n	n
CC1=NS(=O)(=O)N(Cc2ccccc2)C=C1C(=O)Nc1ccc(C)cc1	n	n	n	n
CC1(C)Cc2nc(N3CCCC3)ncc2C(NC(=O)c2ccccn2)C1 (stereo unspecified)	n	n	n	n
CN(Cc1ccccc1)C(=O)CC1(CC(=O)O)CCCC1	n	n	n	n
Cc1c(CCC(=O)N2CC[C@@]3(O)CCCC[C@H]3C2)c(=O)oc2cc(OCc3ccc(F)cc3F)ccc12	n	35	x	n
O=C(Cc1csc(-c2ccccc2)n1)Nc1ccc2c(c1)OCO2	n	n	n	n
Cc1nn(-c2ccccc2)c2[nH]c(=O)c(CNCC3CCCO3)cc12 (stereo unspecified)	n	n	n	n
Cc1cc(NC(=O)COc2ccc3oc4ccccc4c3c2)no1	n	n	78	n
Fc1ccc(F)c(-c2nnc(-c3ccc(-n4ccnc4)nc3)o2)c1	n	n	46.5	n
Cc1ccc2[nH]c3c(=O)n(CCc4ccccc4)cnc3c2c1	n	n	n	32
CC(C)=CCCC1(C)OC2=C(C(=O)c3cc(O)cc(O)c3C2=O)[C@H]2C=C(C)CC[C@H]21 (stereo partly specified)	n	n	86	n
COc1ccc(OC[C@H]2C3CCC(C3)N2C(=O)C(C)C)cc1 (stereo partly specified)	n	n	x	n
Cc1nc(C)c(-c2nc(-c3ccc4c(c3)[nH]c(=O)n4C3CCCC3)no2)s1	n	n	n	n
SMILES	USP28 inh	USP30 inh	USP17 inh	USP8 inh
O=C(NC(Cc1ccccc1)c1nc2ccccc2[nH]1)C1CCC1 (stereo unspecified)	n	n	n	63
COc1cc(C2C3=C(CC(c4ccco4)CC3=O)Nc3ccccc3N2C(=O)CCC(=O)O)cc(OC)c1OC (stereo unspecified)	n	n	n	n
Fc1ccc(-c2cnc(NCCCN3CCOCC3)nc2)cc1	n	n	n	n
CCOC(=O)c1ccc(N2CCN(C(=O)c3ccccc3)CC2)c(NC(=O)COc2ccc(Cl)c(C)c2)c1	n	n	n	n
Cc1cccc(CN2CCC(CNS(=O)(=O)c3cc4c(cc3C)NC(=O)CO4)CC2)c1	n	n	n	n
CC(=O)N1CCC2(CCN(C(=O)c3ccc(C)c(C(F)(F)F)c3)CC2)C1	n	n	n	n
Cc1cccc(N2CCN(Cc3cc(=O)n4ccsc4n3)CC2)c1C	n	n	n	n
COc1ccnc(N2C[C@@H]3OCC(=O)N(Cc4ccccn4)[C@@H]3C2)n1	n	n	n	n
